Bioassay records from PubChem.
SW480 rereplic: A quantitative high throughput screen for small molecules that induce DNA re-replication in SW480 colon adenocarcinoma cells | 340,000 compounds, 1.8% hits | Potency, µM (doses to about 46.1 µM), for the others: at the highest dose re-replication activation, usual class: activators | SW480 DNA re-replication, Hoechst DNA content imaging, 48 h; further: % of control where 0% means no effect; nearly all actives have a fitted effect of over 55% in size
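Cells (250 per well) received 23 nL compound or DMSO by pin tool and were kept 48 hr at 37 C, 5% CO2. Nuclei were then stained with Hoechst for 40 min and scanned for DNA content.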
PINK1 modulator: A Quantitative High throughput Screen to Identify Chemical Modulators of PINK1 Expression. Potency, µM (top dose mostly 76.6 µM), inactives show at the top dose activation (PINK1 increase), actives largely listed as activators. 410,000 compounds, 0.2% hits. PINK1 immunofluorescence, high-content cytometry, 24 h. AID 624263, 2012; active means well fitted activation curve with a large enough effect; inconclusive means small, poorly fitted or top-dose-only effect; cell line not stated here; further: % of control where 0% means no effect; nearly all actives have a fitted effect of over 65% in size
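Stable cell line treated 24 h with compounds at 5 concentrations (CCCP controls), then fixed and immunostained for PINK1 plus nuclear and cell stains; PINK1 immunofluorescence quantified by laser-scanning microplate cytometry.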
KB-V1 MDR tox: qHTS assay for MDR1-selective chemotherapeutics: Primary screen using the drug-selected MDR subline cells KB-V1. KB-V1 MDR cells viability, CellTiter-Glo, 72 h. Potency, µM (top dose mostly 46.1 µM), most hits filed as cytotoxic. 400,000 compounds, 3.4% hits; further: on the % scale 0 is the no-effect control and ±100 the full control effect; nearly all actives have a fitted effect of over 60% in size
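qHTS viability screen in drug-selected KB-V1 MDR cells: 72 h compound treatment at 37 degrees C, ATP luminescence end point.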
MCF10A rereplic: A quantitative high throughput screen for small molecules that induce DNA re-replication in MCF 10a normal breast cells; 350,000 compounds, 2.9% hits; MCF 10A DNA re-replication, Hoechst nuclear intensity, 48 h; Potency, µM (titrated, usually from 46.1 µM), inactives show at the highest dose activity, positive = re-replication, actives largely listed as activators; AID 624296, 2012; further: % of control where 0% means no effect; nearly all actives have a fitted effect of over 50% in size
KB-3-1 cytotox: qHTS assay for MDR1-selective chemotherapeutics: Primary screen using the parental adenocarcinoma cell KB-3-1. KB-3-1 viability, CellTiter-Glo ATP luminescence, 72 h. Potency, µM (top dose mostly 46.1 µM), usual class: cytotoxic. 400,000 compounds, 1.4% hits; further: on the % scale 0 is the no-effect control and ±100 the full control effect; nearly all actives have a fitted effect of over 60% in size
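Cytotoxicity in the drug-sensitive parental line KB-3-1 was scored as loss of CellTiter-Glo luminescence following 72 h incubation with compound. Values come from curve fitting of normalized concentration-response data.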
The depositor's hits bear a star; i = inactive; ? = inconclusive; . = no result given; [ ] = another dose, or the depositor's remark. In the library only some 6.7% were active in any assay of this set; here they are far more common. Unless noted, the call rests on the fitted dose curve; in most records, active means well fitted curve in the direction sought with a large enough effect; inconclusive means small, poorly fitted or top-dose-only effect, or another doubt; inactive means no such curve, though single readings can be large; an effect the other way counts as inactive or inconclusive. Potency means the concentration at half of the fitted maximal effect.

SMILES	SW480 rereplic	PINK1 modulator	KB-V1 MDR tox	MCF10A rereplic	KB-3-1 cytotox
COCCNc1ncnc2c1ncn2[C@H]1CN(Cc2ccc(F)cc2)C[C@@H](CO)O1	.	3%	i	.	i
COc1ccc(OC)c2[nH]c(=O)c(CCNC(=O)c3ccc(S(=O)(=O)N4CCCC4)cc3)cc12	0%	3%	18µM*	?	i
COc1ccc(NC(=O)c2nc(S(=O)(=O)Cc3ccc(C)cc3)ncc2Cl)cc1	.	8%	.	.	.
CC1=C(C(=O)N2CCCCCC2)CC(CC(=O)NCCc2ccccn2)C(=O)N1Cc1ccc(C(C)(C)C)cc1 (configuration not stated)	.	-1%	?	.	i
Cc1ccc(CNC(=O)Cc2ccc(Br)cc2)cc1	?	3%	?	6.5µM*	?
COc1ccc(CC(=O)NCc2nc3cccnc3n2Cc2ccc(F)cc2)cc1OC	.	1%	.	.	.
CCCC1CCc2[nH]nc(C(=O)NN)c2C1 (configuration not stated)	9%	0%	?	5%	?
CC(C)N1C(=O)NC2NC(=O)N(C(C)C)C21 (configuration not stated)	.	2%	i	.	i
Cc1ccc(OCc2nc3ccccc3n2C(C(=O)Nc2c(C)cccc2C)C2CC2)cc1 (configuration not stated)	.	.	?	.	i
CC(=O)Nc1ccc(NC2=Nc3ccccc3N3C2=Nc2c(c(C)nn2-c2ccccc2)C3c2ccccc2)cc1 (configuration not stated)	?	1%	?	?	8.2µM*
Cc1ccc(NC(=O)Nc2ccc(F)c(Cl)c2)cc1	-3%	4%	i	1%	i
O=C(O)C1CCCCC1C(=O)NC1C2CC3CC(C2)CC1C3 (configuration not stated)	1%	1%	?	11%	i
CCc1ccccc1NC(=O)C1CCN(C(=O)N2CCOc3ccccc32)CC1	-6%	2%	i	9%	i
Cc1c(CC(=O)NCc2ccccc2)c(=O)oc2c(C)c(O)ccc12	.	6%	?	.	13µM*
CCOC(=O)C1CCN(S(=O)(=O)Cc2ccccc2)C1=O (configuration not stated)	-4%	0%	i	-1%	i
N/N=C/C(=N\Nc1ccc(Cl)cc1)C(=O)c1ccncc1	10µM*	-1%	i	-2%	i
CCc1ccc(NCc2cc3ccc(OC)cc3n(CC(=O)Nc3ccccc3OC)c2=O)cc1	.	-1%	?	.	i
O=C1c2[nH]nc(-c3ccccc3O)c2C(c2ccc(F)cc2)N1Cc1ccco1 (configuration not stated)	?	-22%[38.3 µM]	6.5µM*	?	?
CN(Cc1ccc(F)cc1)C(=O)c1cccc(S(=O)(=O)N2CCN(c3ccc(F)cc3)CC2)c1	?	3%	?	7%	13µM*
Cc1ccc2nc(NCc3ccccc3)[nH]c2c1	5.2µM*	13%	5.8µM*	?	5.2µM*
Cc1sc2ccccc2[n+]1C	.	1%	?	.	?
CCOC(=O)c1[nH]c(CSc2nnc(-c3ccc(OC)cc3)o2)c(C(=O)OCC)c1C	9%	10%	?	16µM*	i
CCOC(=O)[C@]12CCCC=C1N(Cc1ccc3c(c1)OCO3)C(=O)[C@H](CC(=O)NCc1ccc(OC)c(OC)c1)C2	.	1%	i	.	i
CSc1ncccc1C(=O)NCc1ccc(C)cc1	?	0%	i	-1%	i
COc1ccc(C2C(C#N)=C(N)N(c3sc4c(c3C#N)CCCC4)C3=C2C(=O)CC(C)(C)C3)cc1 (configuration not stated)	4%	7%	5.8µM*	20%	i
SMILES	SW480 rereplic	PINK1 modulator	KB-V1 MDR tox	MCF10A rereplic	KB-3-1 cytotox
CN1CCN(c2cccc(Nc3nn4c(=O)c5ccc(C(F)(F)F)cc5nc4s3)c2)CC1	.	.	i	.	i
CCCSc1nnc(Sc2nnnn2-c2ccccc2)s1	6.5µM*	11%[38.3 µM]	13µM*	?	5.2µM*
Cc1cccc2nc(Cn3c(=O)n(-c4ccccc4)c(=O)c4c5c(sc43)CCC5)cc(=O)n12	.	2%	i	.	i
O=C(NNC(=O)c1cc(Cl)ccc1O)c1cccs1	21µM*	-2%	i	-3%	i
Cc1cc(C)n(-c2nc(NC(C)(C)C)nc(NC(C)(C)C)n2)n1	0%	1%	i	-5%	i
CC[n+]1c(/C=C2/C=C(C)CC(C)(C)C2)sc2ccc(OC)cc21	?	?	i	16µM*	21µM*
CC(Oc1ccc(Cl)cc1)C(=O)N1CCN(C(=O)c2ccco2)CC1 (configuration not stated)	-10%	-3%	21µM*	-5%	i
COC(=O)CSc1nnc(-c2ccccn2)n1Cc1ccco1	-3%	0%	i	0%	i
COc1ccc(-n2nnnc2SCC(=O)NCCc2ccccc2)cc1	.	1%	i	.	i
CSc1nnc(C)c(/C=C/NOCc2cccc(F)c2)n1	2%	1%	i	20%	i
CN1CCc2cccc3c2[C@@H]1Cc1ccc(O)c(O)c1-3	3.7µM*	-1%	?	?	?
Cc1ccn2c(NC3CCCCC3)c(-c3cccc(-c4cccc(Cl)c4)c3)nc2c1	?	?	i	21µM*	i
COc1cc(-c2noc(-c3ccc(NCCc4ccccc4)c([N+](=O)[O-])c3)n2)cc(OC)c1OC	.	3%	?	.	i
CN(C)S(=O)(=O)c1ccc(Cl)c(NC(=O)CN2CCN(Cc3ccc4c(c3)OCO4)CC2)c1	4%	1%	15µM*	?	?
COc1ccc(NC(=O)C2(C)Cc3c(-c4ccc5c(c4)OCO5)ccnc3O2)cc1OC (configuration not stated)	.	6%	i	.	i
CCCCc1ccc(C(=O)Nc2ccc3nc(N(CC)CC)cc(C)c3c2)cc1	.	1%	i	.	i
O=C(Cc1cccc2ccccc12)Nc1nc2ccccc2[nH]1	?	2%[38.3 µM]	18µM*	0%	i
COC(=O)c1cc(OC)c(OC)cc1NC(=O)Cn1nnc(-c2ccccc2Cl)n1	15µM*	18%[38.3 µM]	?	17%	i
C/C(=N\OCC(=O)N/N=C/c1ccc(C)cc1O)c1cccs1	6.5µM*	-3%	?	4.1µM*	i
CCN(Cc1nc2ccccc2c(=O)[nH]1)C(=O)c1cccc(OCc2c(C)noc2C)c1	-1%	2%	?	4%	?
CCOc1ccc(NC(=O)CSc2ncc3c(n2)-c2ccc(Cl)cc2N(Cc2ccccc2)S3(=O)=O)cc1	.	1%	i	.	i
COc1ccc(-c2cnn3c(N)c(S(=O)(=O)C(C)(C)C)cnc23)cc1	?	5%[38.3 µM]	15µM*	15%	i
